Source: PubChem BioAssay AID463173 (ICCB-Longwood Screening Facility, Harvard Medical School, 2010)
The campaign covered roughly 52,000 compounds. About 1,700 (3.3%) were called active. For the sample, actives were picked, then their nearest neighbours and some compounds at random. Values without a mark were called inactive. Rule as the data show it: active = survival mostly below about 52% (no sharp cut-off); inactive = mostly above about 56%.

test system: Wild type; assay: S. aureus survival, RN4220 and DeltatarO strains – OD600, teichoic acid synthesis inhibitors, primary screen (AID 463173); conditions: S. aureus RN4220 wild type/DeltatarO growth, OD600, 18 h, stronger effect = lower value, screened at 18.75 µg/mL (by protocol)

Structure (SMILES) | survival
COc1ccc(OC)c(Nc2ncnc3c2cnn3-c2ccc(C)cc2)c1 | 14% (active)
COc1ccc(CNc2oc(COc3cccc(C)c3)nc2C#N)cc1 | 63%
CCOc1ccc(C(=O)NCCS(=O)(=O)N2CCN(c3ccccc3F)CC2)cc1OCC | 102%
CCOc1ccc(CCNC(=O)C2CCN(c3ncnc4c3nc3n4CCCCC3)CC2)cc1 | 119%
COc1cccc(-n2c(SCC(=O)c3ccc(Cl)cc3)nc3c([nH]c4ccccc43)c2=O)c1 | 45%
Cc1ccc(-c2cnc(NCc3ccc(C(C)C)cc3)n2C)cc1 | -13% (active)
CCn1c(CNC(=O)c2ccc(OC)cc2)nnc1SCC(=O)Nc1cccc(C)c1 | 119%
Cc1nn(CC(=O)Nc2ccc(C(C)C)cc2)c(=O)c2c(C)n(-c3ccc(Cl)cc3)nc12 | 90%
Cc1cccc(NC(=O)CSc2nc3ccccc3nc2N2CCC(C)CC2)c1 | -9% (active)
COc1cccc(OC)c1C(=O)Nc1ccc(-c2nc3ncccc3o2)cc1 | 88%
CCOc1ccc(Cn2c(=O)sc3ccccc32)cc1 | 72%
CCOc1ccccc1NS(=O)(=O)c1ccc2c(c1)oc(=O)n2C | 82%
Cc1nnc(N2C(=O)c3oc4ccccc4c(=O)c3C2c2ccc(F)cc2)s1 (stereo not given) | 79%
CCOC(=O)c1c(C)oc2ncnc(N3CCN(c4ccccc4)CC3)c12 | 68%
COC(=O)C1(c2ccccc2)NC(c2ccc(O)cc2)C2C(=O)N(c3ccc4c(c3)OCCO4)C(=O)C21 (stereo not given) | 106%
Cc1ccc(CS(=O)(=O)c2ncc(Cl)c(C(=O)Nc3nc4ccc(F)cc4s3)n2)cc1 | 20%
Cc1ccc(-n2ncc3c(NC(C)c4ccccc4)ncnc32)cc1 (stereo not given) | 73%
CCCn1cnc2cc(NC(=O)c3cc(OC)c(OC)c(OC)c3)ccc21 | 76%
CCCCNc1nc2c(c(=O)n(Cc3ccc(Cl)c(Cl)c3)c(=O)n2C)n1C | 1% (active)
CCOC(=O)c1cnc2c(ccc3ccccc32)c1Nc1ccc(N(C)C)cc1 | 0% (active)
Cc1ccc(NC(=O)Cn2c(=O)ccc3cc(S(=O)(=O)N4CCCC4)ccc32)cc1C | 88%
COc1ccc(OC)c(NC(=O)CSC2=Nc3ccccc3C3=NC(CCC(=O)NCc4ccco4)C(=O)N23)c1 (stereo not given) | 70%
Oc1cccc(-c2nc(-c3cccs3)c(-c3cccs3)[nH]2)c1 | 3% (active)
Cc1oc(-c2ccccc2Cl)nc1CS(=O)CC(=O)N1CCN(c2cccc(C(F)(F)F)c2)CC1 (stereo not given) | 129%

Structure (SMILES) | survival
COc1ccc(CCNC(=O)c2ccc3c(c2)ncn3-c2ccc(C(C)C)cc2)cc1OC | 80%
O=C(Nc1ccccc1C(=O)NCc1ccccc1)c1ccco1 | 112%
COc1cccc(CNC(=O)c2cc(C)nc3c2c(C)nn3-c2cccc(F)c2)c1 | 131%
COc1cccc(CNC(=O)C(=O)Nc2c3c(nn2-c2ccccc2)CSC3)c1 | 66%
CCCOc1ccc(NC(=O)CC2C(=O)N(c3ccc(F)cc3)C(=O)N2CC(C)C)cc1 (stereo not given) | 75%
O=C(/C=C(/O)c1cccnc1)C(F)(F)F | 86%
Cc1ccc(NC(=O)CCc2c(C)nc3nc(C)nn3c2C)c(Cl)c1 | 70%
CCC(=O)N1CCN(c2ccc(NC(=O)c3ccccc3)cc2)CC1 | 99%
COc1cc(NC(=O)c2ccccc2)c(OC)cc1NC(=O)CN1CCCCC1 | 109%
COc1ccc(NC(=O)c2nnn(CC(=O)Nc3cc(C)cc(C)c3)c2N)c(OC)c1 | 139%
CCOC(=O)CSc1nc2c([nH]c3ccccc32)c(=O)n1-c1ccc(OCC)cc1 | 80%
COc1ccc(-c2nc(S(=O)(=O)c3ccccc3)c(N3CCC(C)CC3)o2)cc1 | 89%
Cc1ccc(CNC(=O)CSc2c3c(nc4ccc(Cl)cc24)CCCC3)cc1 | 80%
COc1ccc(NC(=O)c2cccn2-c2nnc(N3CCCCC3)s2)c(OC)c1 | 73%
c1ccc(C(c2nnnn2C2CCCC2)N2CCN(c3ccccc3)CC2)cc1 (stereo not given) | 108%
Cc1ccc(S(=O)(=O)C2(C(=O)Nc3ccc(C)c(Cl)c3)CC2)cc1 | 4% (active)
COc1cc2c(cc1OC)n(CC(=O)c1ccc(C)cc1C)c(=O)n1nc(CCn3nc(C)cc3C)nc21 | 74%
O=C(CCC(=O)N1CC2CCCN2c2ccccc21)NCc1ccccc1Cl (stereo not given) | 69%
CCOc1ccccc1CNC(=O)Cn1nc(N2CCN(c3ccccc3)CC2)ccc1=O | 82%
O=C(NCCc1ccc(Cl)cc1)c1cc2c(s1)-c1ccccc1OC2 | 105%
CCOC(=O)c1cccc(NS(=O)(=O)c2c(C)nc3sc(C)cn3c2=O)c1 | 81%
c1ccc(-c2nc3cc(Cc4ccc5oc(-c6ccccn6)nc5c4)ccc3o2)nc1 | 113%
Cc1cc(C)n(-c2nc3cc(Cl)c(Cl)cc3nc2Nc2ccc(F)cc2C)n1 | 82%
CCOC(=O)N1CCN(c2ncnc3c2cnn3-c2ccccc2)CC1 | 112%

Structure (SMILES) | survival
O=C(NCCn1cc(SCc2cccc(F)c2)c2ccccc21)c1cccc(C(F)(F)F)c1 | 8% (active)
CCOc1ccc(-c2nnc(SCC(=O)NCc3ccccc3Cl)o2)cc1 | 85%
Cc1cc(C)c2nc(N(Cc3cccnc3)C(=O)c3ccc(S(=O)(=O)N(C)C)cc3)sc2c1 | 57%
COc1cc(NC(=O)C2CCN(S(=O)(=O)c3c(C)noc3/C=C/c3ccccc3F)CC2)cc(OC)c1OC | 64%
COc1ccccc1NC(=O)C1CCN(C(=O)c2ccccc2)CC1 | 94%
CCN1CCC(N(Cc2cccc(OC)c2)C(=O)Nc2ccc(C)cc2Cl)CC1 | 53%
O=C(Nc1nnc(S(=O)(=O)N2CCc3ccccc32)s1)c1ccccc1Cl | 23%
COc1ccccc1C(=O)NCCSc1c(C)[nH]c2ccccc12 | 52%
Cc1cccc(NC(=O)CC2C(=O)OCCN2Cc2ccccc2)c1 (stereo not given) | 137%
Cc1ccc(S(=O)(=O)N2CCN(C(=O)CN3CCOCC3)C2C(C)C)cc1 (stereo not given) | 105%
CS(=O)(=O)CCC(C(=O)Nc1cccc(C(F)(F)F)c1)N1Cc2ccccc2C1=O (stereo not given) | -1% (active)
COc1ccccc1N1CCN(C(=O)CN2C(=O)COc3ccc(S(=O)(=O)N4CCC(C)CC4)cc32)CC1 | 98%
CC1=C(c2ccc(C(C)C)cc2)S(=O)(=O)N=C1N1CCC(C(=O)NCc2ccccc2)CC1 | -3% (active)
CCN(C(=O)Cn1c(=O)oc2cc(Cl)ccc21)c1cccc(C(F)(F)F)c1 | 83%
CCOc1ccc(CNC(=O)CCn2c(=O)c3cccn3c3cccnc32)cc1 | 93%
CCC1CCCCN1C(=O)c1sc(-n2nc(C)c(Cc3ccccc3)c2C)nc1C (stereo not given) | 72%
COc1cccc(NC(c2nnc(-c3ccccc3)o2)c2ccc(F)cc2Cl)c1 (stereo not given) | 56%
O=C(Cn1c(-c2cccs2)cc2cc(F)ccc21)N1CCCCC1 | 72%
O=C(Nc1ccc2nc(SCC(=O)N3CCCC3)sc2c1)c1ccc(F)cc1 | 87%
CCOc1ccccc1NC(=O)Cn1nnc(C(=O)NCc2ccc(F)cc2)c1N | 101%
Cc1ccccc1CNC(=O)C1CCN(c2nn3cc(-c4ccc(F)cc4)nc3s2)CC1 | 66%
CCOC(=O)c1c(Nc2ccc(OCC)cc2)nnc(-c2ccccc2)c1-c1ccccc1 | 2% (active)
CC(=O)Nc1ccc(Nc2c3c(c(C#N)c4nc5ccccc5n24)CCC3)cc1 | 100%
CC(=O)N1CCC(N(Cc2ccc(C)o2)C(=O)Nc2ccccc2F)CC1 | 85%

Structure (SMILES) | survival
CCN1CCc2c(sc(NC(=O)CSc3ccccc3)c2-c2nc3ccccc3s2)C1 | -6% (active)
Cc1cc(C)cc(NC(=O)CSc2oc(-c3cccs3)nc2S(=O)(=O)c2ccc(Br)cc2)c1 | 75%
CC(C)Oc1ccc(CNC(=O)Cc2ccc(NC(=O)N3CCSc4ncccc43)cc2)cc1 | 73%
O=C1N(Cc2ccccc2Cl)c2ccccc2C1(O)c1c[nH]c2ccccc12 (stereo not given) | 84%
Clc1cccc(CSc2nnc(C3CCNCC3)o2)c1 | 109%
COc1ccc(-c2cc(C(F)(F)F)nc(NCc3ccccc3)n2)cc1OC | 66%
CCOC(=O)c1cnc2ccc(C)cc2c1NCCc1ccc(OC)c(OC)c1 | 117%
CC1CCN(S(=O)(=O)c2ccc3c(ccn3CCC(=O)NCc3ccccc3F)c2)CC1 | -6% (active)
CCOc1ccc(-c2cc(NC(=O)Nc3cccc(C(C)=O)c3)c(C(=O)OC)s2)cc1 | 81%
CCOc1ccc(C(=O)N(Cc2nc(-c3cccc(C)c3)no2)C(C)C)cc1 | 2% (active)
CCOCCc1nn2c(=O)cc(COC(=O)Cc3ccccc3)nc2s1 | -1% (active)
CC(C)CCOc1ccc(Cn2c(=O)oc3ccccc32)cc1 | 121%
COc1ccccc1NC(=O)CSC1=Nc2ccccc2N=C(c2ccc(F)cc2)C1 | 71%
CCCCc1nn2c(=O)cc(COC(=O)C3CCCCC3)nc2s1 | 70%
CCOc1ccccc1-c1nnc(SCc2ccc(Cl)cc2)o1 | -14% (active)
COc1cc(OC)cc(-c2nc(-c3cccc(C)c3)no2)c1 | -15% (active)
COc1ccc(-c2cc(C(F)(F)F)nc(SCC(=O)NCCc3ccccc3)n2)cc1OC | 81%
CSc1ncc(C(=O)NCc2ccc(C)cc2)c(C)n1 | 73%
Cc1ccc(CNC(=O)C2CCN(c3ncnc4c3nc3n4CCCCC3)CC2)cc1 | 85%
O=C(CSc1nccn1Cc1ccc(F)cc1)NC1CCCC1 | 68%
Cc1cccc(CNC(=O)c2ccc3oc(=O)n(Cc4ccccc4)c3c2)c1 | 60%
COc1ccc(CCNC(=O)C2COc3ccccc3C2)cc1OC (stereo not given) | 59%
CCSC(=C(C#N)C#N)c1cc2c([nH]1)CCCC2 | 116%
